Data reported in the supplement of paper PMC6555819.

Assays:
Assay in all cases: PBM binding z-score (relative to random genomic background probes); higher = stronger binding; sequences stand for … in GC…GCGATTGACAGCGTAGAATGAAGG
[1] = test system: PPARg:RXRa DBDmut IVT, anti-RXR (DBD mutation: RXRa K156A/R161A, NR concentration 270 nM, RXRa partner concentration 90 nM)
Summary of the method: (§1)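 Binding z-scores take random background probes as their reference. They come from custom Agilent 4×180K protein-binding microarrays incubated 1 h with ligand-free nuclear receptor dimers, with antibodies against each partner (one per run) detecting binding. Scanned fluorescence was regression-normalized.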

[2] = test system: PPARg:RXRa IVT, anti-PPARg (NR concentration 270 nM, RXRa partner concentration 90 nM)
Summary of the method: as §1

[3] = test system: PPARg DBDmut:RXRa IVT, anti-PPARg (DBD mutation: PPARg1 K132A/R137A, NR concentration 270 nM, RXRa partner concentration 90 nM)
Summary of the method: as §1

[4] = test system: PPARg DBDmut IVT, anti-PPARg (DBD mutation: PPARg1 K132A/R137A, NR concentration 270 nM)
Summary of the method: as §1

[5] = test system: PPARg homodimer (NR concentration 180 nM)
Summary of the method: as §1

[6] = test system: PXR:RXRa (NR concentration 270 nM, RXRa partner concentration 90 nM)
Summary of the method: as §1

[7] = test system: PXR homodimer (NR concentration 270 nM)
Summary of the method: as §1

[8] = test system: RARa:RXR (NR concentration 270 nM, RXRa partner concentration 90 nM)
Summary of the method: as §1

[9] = test system: RARa homodimer (NR concentration 270 nM)
Summary of the method: as §1

[10] = test system: RARb:RXRa (NR concentration 270 nM, RXRa partner concentration 90 nM)
Summary of the method: as §1

Sequence	PBM binding z-score [1]	PBM binding z-score [2]	PBM binding z-score [3]	PBM binding z-score [4]	PBM binding z-score [5]	PBM binding z-score [6]	PBM binding z-score [7]	PBM binding z-score [8]	PBM binding z-score [9]	PBM binding z-score [10]
ACTAGTTGGTCAGCTGAGGACACACACAATTCGG	0.766	1	0.592	0.377	0.0418	1.38	0.241	1.05	0.18	1.52
CAAACTAGGTCAGAGGTCAAAGTCGAGCCAACCA	8.29	8.85	2.06	4.69	5.7	6.37	2.49	8.36	2.29	5.18
AGAATAAGGTTATACGTAGATCAGGGAAGAAAGT	2.81	1.19	1.32	1.1	0.729	1.03	0.578	1.66	0.976	1.64
TCTCGGAGGACAAGAAAGGTCAGAGCTCGACATC	1.37	0.954	-0.439	-0.79	2.62	3.55	0.191	4.02	0.689	4
CCTTACGGGTCACTGACATGTTATAGCATTTGGA	3.55	4.1	1.46	0.945	1.83	3.22	0.262	4.06	1.38	4.06
ATCTCTAGGTAAAGGTTCAGTGAATCCCGAGGAT	2.8	3.07	1.06	0.461	0.615	0.795	0.0698	0.886	0.514	1.32
CCTACTGGGCCATTCAGAGGTCGTTGATCATATG	4.62	3.78	-0.302	0.289	0.217	1.55	0.112	1.27	-0.226	1.11
ACCATTAGTTGACTTAGGGCAACCGATACGACGC	0.771	0.653	0.856	-0.189	0.706	0.147	0.618	0.916	0.526	0.973
TCTTGTAGATCAATAGAGGTTAAGAAAGTGCGCT	1.96	1.06	0.946	0.475	0.36	2.86	0.0612	1.67	-0.172	0.91
ATCTCTCGGTAAGACTCAGTTCAGTGAAGAACGC	0.0945	0.262	0.647	0.946	1.35	1.2	1.82	0.858	1.21	0.565
CATACAGGGTCAGCTAGGCCAGAGTCGGGACGGC	1.33	2.55	0.623	0.297	2.62	2.15	-0.0453	3.26	0.539	4.13
ACAAGTTGGTCAGCTGAGGTCACACACAATTCGG	1.87	2.89	0.789	1.03	2.69	5.44	2	4.44	1.01	3.65
ATCTCCAGGTAACCAAGTTCAGTGAATGCCGAAC	0.934	1.52	0.875	0.957	0.841	2.24	2.55	0.649	0.534	0.985
CCAGACAGGTGTGAAGGTAACTCAGCCTCGATTA	-0.0821	-0.409	-1.46	-0.767	0.376	-0.386	0.146	-0.273	0.322	-0.103
ATGCCAAGGTGATCGTGAGGTCGTTGATACTAAC	0.413	1.05	0.0542	-0.951	0.442	2.75	1.03	2.28	-0.38	1.32
ATCGAAAGGACGACGAGGTGAGTATACACCGTTT	-0.481	0.315	0.774	0.683	-0.198	-0.109	-0.293	0.0451	0.198	1.1
TCTCGTAGATCAACAGGAGGTTAAGAAAGATCGA	1.41	0.00538	0.397	-0.0394	0.0333	0.901	-0.13	1.21	0.12	0.48
GCTAGTTGGTAAGTAAAAGGTCACACACCGGTCG	0.354	3.04	-0.0152	0.693	5.08	5.18	1.13	6.32	2.74	4.08
TGAATGATGTTATAAGATCAGGGAACGTTGCAAA	-1.12	-0.0889	0.204	0.597	-0.0286	-0.22	-0.193	0.123	0.481	-0.32
ATATGTAGGTTAAGGGTCATTCCGGTTGGTTCGC	7.18	7.95	2.74	3.31	3.95	5.32	1.33	5.86	1.66	3.58
TCATAAAGGTAAAGGTGAAAGTCGAACGATATGA	2.88	3.1	1.14	0.528	1.69	1.3	-0.127	2.37	0.551	2.66
CGCCCAAGGTCATAGGAGGTCAGTGAAGACAGAT	2.88	4.26	-0.0879	-0.0436	3.59	6.51	3.76	5.06	1.63	5.45
TCTAGTTGGTCACGGAGTTCACACACGACGGGTA	2.4	2.92	1.45	0.822	1.92	4.53	3.62	2.15	0.649	2.87
CCGACTGGGGCAAATGTTACCATACTCAGTACGA	4.63	3.74	0.00418	0.212	0.439	-0.402	-0.187	-0.273	-0.109	0.683
ATATGTAGGTTATCGGGTCGTTCAGTTTGCGCAT	7.3	6.87	1.68	1.58	1.6	1.91	2.09	1.62	1.26	1.42
